A number with no mark means an inactive call. Results filed as inconclusive are left out. Calls of active or inactive are those of the source. Unless noted, the call rests on the fitted dose curve; in most records, active means well fitted curve in the direction sought with a large enough effect in the repeat runs; inconclusive means weak or mixed curves; inactive means no such curve, though single readings can be large; an effect the other way counts as inactive or inconclusive.

This is an account of results in PubChem BioAssay (Tox21).

The nature of assay [1]: A CellTox Green Cytotoxicity Assay to monitor cytotoxicity in HepG2 cells - 8 hour (AID 1224890). Further: nearly all actives have a fitted effect of over 45% in size. The method in brief:
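Fluorescent DNA-binding dye, 600 HepG2 cells/well, 5 h preincubation then compound in DMSO; same plates read at 0–40 h, 37 C.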

Assay [2] is described as follows: qHTS assay to identify small molecule antagonists of the androgen receptor (AR) signaling pathway using the MDA cell line in the presence of 0.5 nM R1881 - cell viability counter screen (AID 1259242). Further: nearly all actives have a fitted effect of over 45% in size. The method in brief:
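Human breast carcinoma MDA-kb2 cells, cultured without CO2, receive compounds alongside 0.5 nM (final) R1881 agonist. After 16 hr at 37C, viability is taken as live-cell protease signal.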

Assay [3] addresses Androgen receptor (Homo sapiens) (UniProt P10275). In words: qHTS assay to identify small molecule antagonists of the androgen receptor (AR) signaling pathway using the MDA cell line in the presence of 0.5 nM R1881 (AID 1259243). Further: nearly all actives have a fitted effect of over 50% in size. The method in brief: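 Cells: MDA-kb2 (MMTV-luc). Stimulus: 0.5 nM R1881. Time: 16 hr, 37C, no CO2. Detection: ONE-Glo luminescence after 30 min at RT.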

Assay [4] addresses Estrogen receptor (Homo sapiens) (UniProt P03372). In words: qHTS assay to identify small molecule antagonists of the estrogen receptor alpha (ER-alpha) signaling pathway using the BG1 cell line in the presence of 0.1 nM 17-beta-estradiol (AID 1259244). Further: nearly all actives have a fitted effect of over 50% in size. The method in brief: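 Seeding of stripped-serum-adapted VM7Luc4E2 cells, 24 h attachment, compound transfer, then 0.1 nM final 17beta-estradiol; after 22 h incubation, ONE-Glo reagent and luminescence reading.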

Assay [5] is described as follows: qHTS assay to identify small molecule phospholipidosis (PLD) inducers (AID 1259344; active means well fitted curve in the direction sought with a large enough effect; an effect the other way counts as inactive or inconclusive). The method in brief: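 After 4 h attachment on collagen I, HepG2 cells were dosed with compound alongside LipidTOX Red, kept 24 h at 37 C, fixed, and imaged for lamellar phospholipid pits.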
Assay [6] is described as follows: qHTS assay to identify small molecule HDAC inhibitors (AID 1259364). Further: potency means the concentration at half of the fitted maximal effect.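 Further: wild-type HCT-116 cells with endogenous class I/II HDAC activity; nearly all actives have a fitted effect of over 45% in size.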 On activity change, negative = inhibition: top concentration of the series differs between compounds. The method in brief:
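After a 2 hr compound incubation (37C, 5% CO2), HCT-116 cells seeded at 1,500/well the day before received HDAC-Glo reagent; signal read as luminescence after 30 min at room temperature.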
Background: Quantitative high-throughput screening tests each substance at several concentrations.

Assay [7] in a line: qHTS assay to identify small molecule HDAC inhibitors - cell viability counter screen (AID 1259365). Further: series mostly up to about 92 µM; nearly all actives have a fitted effect of over 50% in size. The method in brief:
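Wild-type HCT-116 cells, 1,500/well, cultured overnight, then compound-treated 2 h at 37 C. Viability measured as ATP luminescence with CellTiter-Glo after 30 min at room temperature.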

A short description of assay [8]: qHTS assay to identify small molecule agonists of the sonic hedgehog signaling (Shh) pathway - cell viability counter screen (AID 1259366). Further: nearly all actives have a fitted effect of over 50% in size. The method in brief: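 NIH/3T3-derived Gli1-Luc reporter cells, 2,000 per well, received compound after 4 h and were treated about 23 h at 37C. Viability measured in the same wells by CellTiter-Fluor fluorescence after 1 h.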

The nature of assay [9]: qHTS assay to identify small molecule agonists of the sonic hedgehog signaling (Shh) pathway (AID 1259368; calls by dose curve;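 further: NIH/3T3-derived 3T3Gli1-Luc cells carrying a stable Gli1-driven firefly luciferase reporter; series mostly up to about 92 µM; nearly all actives have a fitted effect of over 15% in size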). The method in brief:
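Stable NIH/3T3 Gli1-Luc reporter clone; 24 hr cpd exposure after a 4 hr settling period; luminescence endpoint.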

The target in assay [10] is Estrogen receptor beta (Homo sapiens) (UniProt Q92731). The experiment in a line: qHTS assay to identify small molecule agonists of the estrogen receptor beta (ER-beta) signaling pathway (AID 1259377; active means well fitted activation curve with a large enough effect in the signal ratio in the repeat runs, not every such curve was filed as active; the % refers to the signal ratio). The method in brief: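 ER-beta-UAS-bla HEK293T cells in medium with 2% charcoal-stripped FBS were exposed to compounds for 16 h at 37C. Beta-lactamase reporter activity was read as fluorescence after 2 h with LiveBLAzer B/G FRET substrate at room temperature.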
Sequence of Estrogen receptor beta (Homo sapiens) (Q92731 whole entry, looked up): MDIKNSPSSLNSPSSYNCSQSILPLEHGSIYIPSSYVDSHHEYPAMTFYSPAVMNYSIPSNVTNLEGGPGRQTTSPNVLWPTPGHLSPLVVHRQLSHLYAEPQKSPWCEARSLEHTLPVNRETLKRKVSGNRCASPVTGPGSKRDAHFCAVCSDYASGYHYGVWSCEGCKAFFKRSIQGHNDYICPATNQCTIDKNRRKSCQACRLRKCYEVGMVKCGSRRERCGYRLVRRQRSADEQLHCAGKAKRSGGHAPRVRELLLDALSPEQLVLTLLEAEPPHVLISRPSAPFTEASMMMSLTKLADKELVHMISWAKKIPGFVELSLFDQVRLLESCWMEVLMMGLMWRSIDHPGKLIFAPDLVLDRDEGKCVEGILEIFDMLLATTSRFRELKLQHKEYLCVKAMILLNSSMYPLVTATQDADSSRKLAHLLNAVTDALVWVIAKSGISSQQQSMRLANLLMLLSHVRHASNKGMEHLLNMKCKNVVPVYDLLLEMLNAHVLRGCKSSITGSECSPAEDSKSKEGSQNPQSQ

Assay [11] has the same target. The experiment in a line: qHTS assay to identify small molecule antagonists of the estrogen receptor beta (ER-beta) signaling pathway (AID 1259378; active means well fitted inhibition curve with a large enough effect in the signal ratio in the repeat runs, not every such curve was filed as active; the % refers to the signal ratio; further: potency means the concentration at half of the fitted maximal effect). The method in brief:
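ER-beta-UAS-bla HEK293T (GripTite) cells in 2% charcoal-stripped FBS medium were preincubated 6 hr at 37C, dosed with compound, then stimulated with 1 nM E2 (final) for 16 hr; beta-lactamase reporter read by B/G FRET fluorescence after 2 hr substrate loading.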

Assay [12] deals with Androgen receptor (Homo sapiens) (UniProt P10275). In words: qHTS assay to identify small molecule agonists of the androgen receptor (AR) signaling pathway in the presence of an antagonist (AID 1259381; calls by dose curve; further: nearly all actives have a fitted effect of over 15% in size). The method in brief:
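AR antagonist background: nilutamide 3.0uM final. Cell line: MDA-kb2, MMTV-driven luciferase, responsive to both AR and GR. Exposure 16hr, 37C, no CO2; ONE-Glo luminescence.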

Assay [13] can be described thus: qHTS assay to identify small molecule antagonists of the estrogen receptor beta (ER-beta) signaling pathway - cell viability counter screen (AID 1259382). Further: series mostly up to about 92 µM; nearly all actives have a fitted effect of over 55% in size. The method in brief: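 HEK293T ER-beta-UAS-bla, 2% charcoal-stripped FBS; compounds + 1nM E2 16 hr 37C; CellTiter-Glo luminescence, 30 min RT.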
Assay [14] deals with Estrogen receptor (Homo sapiens) (UniProt P03372). In words: qHTS assay to identify small molecule agonists of the estrogen receptor alpha (ER-alpha) signaling pathway in the presence of an antagonist (AID 1259383; calls by dose curve; further: top concentration of the series differs between compounds; nearly all actives have a fitted effect of over 15% in size). The method in brief: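 ER-alpha agonism measured under antagonist challenge: 10.0nM ICI-182,780 (final) plus compound, 15 concentrations, 22hr, VM7Luc4E2 ERE-luciferase cells. Read by luminescence.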
Sequence of Estrogen receptor (Homo sapiens) (P03372 whole entry, looked up): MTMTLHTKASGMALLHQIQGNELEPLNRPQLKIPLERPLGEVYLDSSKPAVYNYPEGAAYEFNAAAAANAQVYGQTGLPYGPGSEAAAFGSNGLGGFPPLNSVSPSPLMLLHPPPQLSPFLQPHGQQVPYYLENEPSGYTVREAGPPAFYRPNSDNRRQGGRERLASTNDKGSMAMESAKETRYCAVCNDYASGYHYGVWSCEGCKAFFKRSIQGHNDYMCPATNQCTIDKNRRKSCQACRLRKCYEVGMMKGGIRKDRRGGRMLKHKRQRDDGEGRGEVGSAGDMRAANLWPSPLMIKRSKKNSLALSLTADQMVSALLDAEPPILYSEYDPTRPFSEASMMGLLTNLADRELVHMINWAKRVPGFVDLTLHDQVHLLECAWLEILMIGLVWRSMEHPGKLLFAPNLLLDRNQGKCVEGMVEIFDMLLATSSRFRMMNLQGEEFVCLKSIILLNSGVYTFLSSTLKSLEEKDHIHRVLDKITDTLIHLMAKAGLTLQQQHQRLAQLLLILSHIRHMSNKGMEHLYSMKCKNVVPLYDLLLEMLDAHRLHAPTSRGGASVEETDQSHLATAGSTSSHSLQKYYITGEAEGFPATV

Assay [15] in a line: qHTS assay to identify small molecule antagonists of the estrogen receptor alpha (ER-alpha) signaling pathway using the BG1 cell line in the presence of 0.1 nM 17-beta-estradiol - cell viability counter screen (AID 1259241). Further: nearly all actives have a fitted effect of over 40% in size. The method in brief: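 VM7Luc4E2 cells (endogenous full-length ER-alpha, 4xERE-luciferase), cultured 5 days in charcoal-stripped serum, exposed to compounds with 0.1 nM 17beta-estradiol (final) for 22 hr at 37C. Viability read in same wells as live-cell protease fluorescence after 30 min.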

Assay [16] can be described thus: qHTS assay to identify small molecule antagonists of the sonic hedgehog signaling (Shh) pathway - cell viability counter screen (AID 1259367). Further: nearly all actives have a fitted effect of over 55% in size. The method in brief:
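Conditioned medium drove Shh signaling in 3T3 Gli1-Luc cells exposed to compounds at 37C and 5% CO2. Viability was determined from CellTiter-Fluor fluorescence, with reagent incubated 1 hr after 23 hr of treatment.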

The nature of assay [17]: qHTS assay to identify small molecule antagonists of the sonic hedgehog signaling (Shh) pathway (AID 1259369; calls by dose curve; further: nearly all actives have a fitted effect of over 45% in size). The method in brief: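 Gli1 transcriptional reporter (firefly Luc) in NIH/3T3 background, conditioned-medium activated. 24hr exposure, luminescence endpoint.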
Assay [18] is described as follows: qHTS assay to identify small molecule agonists of the estrogen receptor beta (ER-beta) signaling pathway - cell viability counter screen (AID 1259380). Further: nearly all actives have a fitted effect of over 30% in size. Further: potency means the concentration at half of the fitted maximal effect. The method in brief: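 In this qHTS counter screen, HEK293T cells carrying an ER-beta/UAS beta-lactamase reporter, grown in 2% charcoal-stripped FBS, received compound for 16 hr; ATP-based CellTiter-Glo luminescence was then read after 30 min at room temperature.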

Assay [19] is described as follows: qHTS assay to identify small molecule agonists or antagonists of the thyroid stimulating hormone receptor (TSHR) signaling pathway - wild type cell line counter screen (AID 1259384; calls by dose curve). The method in brief:
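Wild-type HEK293 cells were plated 18 h at 37 C/5% CO2, pin-dosed with compound plus Ro20-1724 medium, held 30 min at room temperature, then given cAMP-d2 and anti-cAMP-cryptate; fluorescence was read after 1 h. Fifteen concentrations, triplicate.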

A short description of assay [20]: qHTS assay to identify small molecule agonists of the androgen receptor (AR) signaling pathway in the presence of an antagonist - cell viability counter screen (AID 1259379).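 Further: MDA-kb2 human breast cancer cells carrying an MMTV luciferase reporter; series mostly up to about 92 µM; nearly all actives have a fitted effect of over 25% in size.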 The method in brief: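 Counter screen for cell viability run in parallel with the AR agonist-mode luciferase assay. MDA-kb2 cells were co-treated with nilutamide (3.0uM final) and compounds, then incubated 16 hr at 37C, and CellTiter-Fluor fluorescence was measured.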
On the % scale 0 is the no-effect control and ±100 the full control effect.

Sequence of Androgen receptor (Homo sapiens) (P10275 whole entry, looked up): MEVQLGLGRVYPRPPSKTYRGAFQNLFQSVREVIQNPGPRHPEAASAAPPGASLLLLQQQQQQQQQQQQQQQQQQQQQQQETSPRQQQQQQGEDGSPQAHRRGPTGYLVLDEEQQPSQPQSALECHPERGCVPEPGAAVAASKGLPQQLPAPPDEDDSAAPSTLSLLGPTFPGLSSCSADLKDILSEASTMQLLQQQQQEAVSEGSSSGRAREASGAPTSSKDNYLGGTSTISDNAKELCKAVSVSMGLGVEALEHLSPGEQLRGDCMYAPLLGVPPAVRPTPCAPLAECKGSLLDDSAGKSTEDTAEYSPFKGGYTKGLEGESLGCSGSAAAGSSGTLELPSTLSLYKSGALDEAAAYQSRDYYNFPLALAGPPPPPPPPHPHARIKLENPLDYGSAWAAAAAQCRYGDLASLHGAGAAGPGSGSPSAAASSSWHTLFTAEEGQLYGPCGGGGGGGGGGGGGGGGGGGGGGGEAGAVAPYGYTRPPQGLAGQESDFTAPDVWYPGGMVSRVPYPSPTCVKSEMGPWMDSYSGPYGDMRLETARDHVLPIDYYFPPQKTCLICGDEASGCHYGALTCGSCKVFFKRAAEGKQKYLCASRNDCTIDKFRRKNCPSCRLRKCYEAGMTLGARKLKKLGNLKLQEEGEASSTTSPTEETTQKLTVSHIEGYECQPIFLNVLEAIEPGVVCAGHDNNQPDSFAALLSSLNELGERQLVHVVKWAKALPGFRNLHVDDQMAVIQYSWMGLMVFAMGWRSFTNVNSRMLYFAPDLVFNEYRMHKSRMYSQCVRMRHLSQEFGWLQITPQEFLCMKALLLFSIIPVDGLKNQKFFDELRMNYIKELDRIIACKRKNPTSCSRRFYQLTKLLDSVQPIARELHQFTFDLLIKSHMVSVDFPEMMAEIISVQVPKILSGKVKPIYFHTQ

Turning to `CCCCc1ccc2nc(NC(=O)OC)[nH]c2c1`, the Potency entry in [1], in assay [3], in [4], in assay [8], in assay [9] and in assay [11] was “inactive” in each case. In addition, the Potency entry in [12] and in assay [14] was “inactive” throughout. In addition, the outcome in assay [2], in [5], in [7], in assay [10] and in assay [13] was inactive. Besides, in assay [6], the Potency is 10.6 µM (active).
Turning to `O=C(C(Cl)Cl)N1CCOC12CCCCC2`, the Potency entry in [1], in assay [15], in assay [4], in [6], in [8] and in [16] was “inactive” in each case. The Potency result in assay [9], in [17], in assay [11], in assay [18] and in assay [14] was “inactive” each time. The molecule was called inactive in assay [7], in assay [10] and in assay [19].
`CC(C)(CO)[C@@H](O)C(=O)NCCC(=O)O`: the Potency result in assay [1], in assay [4], in assay [6], in assay [8], in [16] and in [9] was “inactive” in each case. In addition, the Potency result in assay [17], in assay [20] and in [14] was “inactive” each time. Further, the outcome in assay [2], in [5], in assay [7], in assay [13] and in [19] was inactive.
On to `C/C(=N\O)[C@@H](C)NCC(C)(C)CN[C@H](C)/C(C)=N/O`, for which the Potency entry in assay [1], in [15], in assay [6], in [8], in [16] and in assay [9] was “inactive” each time. In addition, the Potency entry in assay [17], in assay [20] and in assay [18] was “inactive” each time. In addition, the outcome in assay [7], in assay [13] and in [19] was inactive.
In the case of `O=C1N(c2ccccc2)c2ccccc2C1(Cc1ccncc1)Cc1ccncc1`, the Potency entry in [1], in assay [4], in assay [6], in assay [8], in [16] and in assay [17] was “inactive” in each case. Also, the Potency result in assay [11], in assay [20], in [18] and in [14] was “inactive” throughout. For the same molecule, the outcome in assay [2], in assay [5], in assay [7], in assay [10] and in assay [13] was inactive.
`CC(C)OC(C)C`: the Potency entry in assay [1], in [15], in assay [6], in assay [8], in assay [16] and in [17] was “inactive” in each case. In addition, the Potency entry in assay [20] and in assay [14] was “inactive” each time. Further, the call in assay [7] and in [19] was inactive.
For `O=C(O)CN(CCN(CC(=O)O)CC(=O)O)CCN(CC(=O)O)CC(=O)O`, the cytotoxicity increase in assay [1] was 26.9% [at 15.8 µM]. Moreover, the activity change, negative = cytotoxicity in assay [15] is -1.86% [at 19 µM]; in assay [7] it was 3.61% [at 19 µM]; in assay [20] it was -0.118% [at 19 µM]. Moreover, in [5], the molecule was classed as inactive. Further, the activity change, negative = inhibition in assay [6] is 3.25% [at 19 µM]; in assay [17], -28.7% [at 19 µM]. Further, the viability change, negative = cytotoxic in [8] is -18.4% [at 19 µM]; in assay [16], -7.04% [at 19 µM]. The activity change in [9] is 0.166% [at 18.9 µM, stronger effect = higher value]. The activation in assay [10] is -4.18% [at 19 µM]. Further, the Potency in [11] is 5.8 µM (active).
With `COc1ccc2nc(NC(=O)Nc3ccccc3)sc2c1`, the Potency entry in assay [1], in assay [15], in assay [8], in [16], in [9] and in assay [17] was “inactive” throughout. In assay [20], the Potency result was “inactive”. For the same molecule, the result in [5], in assay [7] and in [19] was inactive. Moreover, the figures for the Potency in [6] and in assay [18] were 3.35 µM (active) and 10.6 µM (active), respectively.
In the case of `CCCCCCCCc1ccc(S(=O)(=O)O)cc1`, the Potency result in assay [1], in assay [15], in assay [6], in assay [8], in [16] and in assay [9] was “inactive” in each case. Also, the Potency result in assay [20] is “inactive”. For the same molecule, the molecule was classed as inactive in [7], in assay [10] and in [19]. In addition, in [18], the Potency is 19.2 µM (active).
